Our source for the Potency and outcome values is PubChem BioAssay (Tox21).

Where “and” joins values, the source holds several entries; their conditions need not be identical. Equal entries are not always repeated. Inconclusive results are not listed. Where a structure was tested more than once in an assay, its records may differ in their call. Calls of active or inactive are those of the source. Unless noted, the call rests on the fitted dose curve.

A short description of test [1]: qHTS assay to identify small molecule agonists of the vitamin D receptor (VDR) signaling pathway - cell viability counter screen (AID 743224; active means well fitted curve in the direction sought with a large enough effect in the repeat runs; an effect the other way counts as inactive or inconclusive; further: nearly all actives have a fitted effect of over 50% in size; further: potency means the concentration at half of the fitted maximal effect). In short, it runs like this:
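Counter screen for cytotoxicity: VDR-bla cells at 2,000 cells/well, 16 h compound exposure, then CellTiter-Glo luminescence after the beta-lactamase measurement.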
(In general: qHTS replaces the single test concentration by a dilution series.)

The nature of test [2]: qHTS assay to identify small molecule antagonists of the vitamin D receptor (VDR) signaling pathway - cell viability counter screen (AID 743225; active means well fitted curve in the direction sought with a large enough effect in the repeat runs; an effect the other way counts as inactive or inconclusive; further: nearly all actives have a fitted effect of over 50% in size; further: potency means the concentration at half of the fitted maximal effect). In short, it runs like this:
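VDR-bla HEK 293T cells, 4 h pre-incubation at 37C, then compound plus 1-alpha,25-dihydroxyvitamin D3 (3 nM final) for 16 h. After the beta-lactamase FRET read, CellTiter-Glo was added to the same wells; luminescence after 30 min at room temperature.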

Test [3] can be described thus: qHTS assay to identify small molecule agonists of the NFkB signaling pathway - cell viability counter screen (AID 1159515). Further: nearly all actives have a fitted effect of over 55% in size. Further: potency means the concentration at half of the fitted maximal effect. The essentials:
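Counter screen run alongside the NFkB-bla agonist assay: ME-180 reporter cells exposed to compounds for 5 hr, then lysed with CellTiter-Glo in the same wells. Luminescence, read after 30 min, reflects viable cells.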

Test [4] can be described thus: qHTS assay to identify small molecule agonists of the endoplasmic reticulum stress response signaling pathway (AID 1159516; active means well fitted activation curve with a large enough effect in the signal ratio in the repeat runs, not every such curve was filed as active; the % refers to the signal ratio). In short, it runs like this: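 For this screen, HeLa cells stably carrying beta-lactamase under the ER stress response element received test compounds, positive controls or DMSO for 5 hr at 37 C; B/G FRET substrate was then added and dual-wavelength emission recorded.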

A short description of test [5]: qHTS assay to identify small molecule agonists of the endoplasmic reticulum stress response signaling pathway - cell viability counter screen (AID 1159517). Further: nearly all actives have a fitted effect of over 50% in size. Further: potency means the concentration at half of the fitted maximal effect. In short, it runs like this: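 ESRE-bla HeLa cells (1,500/well) were plated overnight at 37 C and exposed to compounds for 5 hr. After the 2 hr beta-lactamase substrate read, CellTiter-Glo went into the same wells, and luminescence was read after 30 min at room temperature.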

A short description of test [6]: qHTS assay to identify small molecule antagonists of the retinoid-related orphan receptor gamma (ROR-gamma) signaling pathway - cell viability counter screen (AID 1159520; active means well fitted curve in the direction sought with a large enough effect in the repeat runs; an effect the other way counts as inactive or inconclusive; further: nearly all actives have a fitted effect of over 50% in size; further: potency means the concentration at half of the fitted maximal effect). In short, it runs like this:
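Cytotoxicity was read from cellular ATP (CellTiter-Glo luminescence) after 16 hr at 37 C with 1 uM doxycycline induction. The inducer was added 2 hr after compound transfer to Tet-on ROR gamma CHO cells.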

Test [7] has as its target Nuclear receptor ROR-gamma (Homo sapiens) (UniProt P51449). Nature of the test: qHTS assay to identify small molecule antagonists of the retinoid-related orphan receptor gamma (ROR-gamma) signaling pathway (AID 1159521; active means well fitted curve in the direction sought with a large enough effect in the repeat runs; an effect the other way counts as inactive or inconclusive; further: nearly all actives have a fitted effect of over 50% in size; further: potency means the concentration at half of the fitted maximal effect). In short, it runs like this:
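Tet-on RORγ CHO cells carrying a ROR response element–luciferase reporter were pretreated with compounds for 2 h, then induced with 1 uM (final) doxycycline hyclate for 16 h at 37 C. Antagonism was read as decreased ONE-Glo luminescence.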

The nature of test [8]: qHTS assay to identify small molecule agonists of the AP-1 signaling pathway - cell viability counter screen (AID 1159525). Further: nearly all actives have a fitted effect of over 55% in size. The essentials: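 Intracellular ATP by Cell Titer Glo luminescence (30 min, RT) in the same ME-180 AP-1-bla wells after the 5 h compound exposure at 37 °C. Normalised to tetra n-octyl ammonium bromide and DMSO controls.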
Test [9] is described as follows: qHTS assay to identify small molecule agonists of the AP-1 signaling pathway (AID 1159526).
In test [10] the target is Retinoic acid receptor RXR-alpha (Homo sapiens) (UniProt P19793). Nature of the test: qHTS assay to identify small molecule agonists of the RXR signaling pathway (AID 1159527). Further: nearly all actives have a fitted effect of over 35% in size. In short, it runs like this: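 GeneBLAzer RXR-alpha-UAS-bla HEK 293T cells in medium with 2% charcoal-stripped FBS, pre-incubated 5 hr at 37 C, then exposed to compounds 16 hr. Beta-lactamase reporter read by FRET substrate, 2 hr room temperature, 460/530 nm emission.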
Retinoic acid receptor RXR-alpha (Homo sapiens), sequence (P19793 whole entry, looked up): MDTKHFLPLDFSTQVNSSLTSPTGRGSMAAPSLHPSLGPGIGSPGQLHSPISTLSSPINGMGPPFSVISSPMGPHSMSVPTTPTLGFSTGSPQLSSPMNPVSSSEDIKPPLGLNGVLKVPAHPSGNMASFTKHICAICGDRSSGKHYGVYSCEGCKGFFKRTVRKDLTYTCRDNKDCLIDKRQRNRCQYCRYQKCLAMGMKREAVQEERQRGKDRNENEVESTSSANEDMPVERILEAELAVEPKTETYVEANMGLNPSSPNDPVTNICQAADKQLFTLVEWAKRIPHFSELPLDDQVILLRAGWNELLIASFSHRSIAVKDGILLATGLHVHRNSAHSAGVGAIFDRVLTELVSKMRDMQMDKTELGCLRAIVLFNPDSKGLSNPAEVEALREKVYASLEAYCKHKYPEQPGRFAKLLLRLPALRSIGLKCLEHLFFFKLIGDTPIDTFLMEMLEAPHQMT

In the case of `O=C1CCCO1`, the Potency result in test [1], in test [2], in test [3], in test [4], in test [5] and in [6] was “inactive” throughout. The Potency entry in test [7] and in [8] was “inactive” in each case. In [9], the result was inactive.

Take `ClC(Cl)=C(Cl)C(Cl)=C(Cl)Cl`: the Potency result in test [1], in [2], in [3], in [4], in test [5] and in [6] was “inactive” in each case. The Potency result in [7] and in test [10] was “inactive” each time. Moreover, the result in [9] was inactive.

For the compound `CCC1(c2ccc(N)cc2)CCC(=O)NC1=O` (stereo not drawn), the Potency result in test [1], in test [2], in test [3], in [4], in [5] and in [6] was “inactive” each time. Also, the Potency entry in [7] and in test [10] was “inactive” in each case. Further, in [9], the compound was called inactive.

As to `CCNc1nc(Cl)nc(NC(C)(C)C#N)n1`, the Potency entry in test [1], in [2], in [3], in test [4], in test [5] and in [6] was “inactive” each time. Moreover, the Potency result in test [7] and in test [8] was “inactive” each time. In addition, the result in test [9] was inactive.

With `CC(C)(O)C(=O)Nc1ccc([N+](=O)[O-])c(C(F)(F)F)c1`, the Potency entry in test [1], in test [2], in test [3], in [4], in test [5] and in test [6] was “inactive” each time. In addition, the Potency result in test [8] was “inactive”. For the same compound, the Potency in [7] was 19.7 µM (active). In test [9], the result was inactive.

With `CCCCOCC1CO1` (stereo not drawn), the Potency entry in test [1], in test [2], in [3], in test [4], in [5] and in [6] was “inactive” each time. Further, the Potency entry in [7] and in [10] was “inactive” in each case. Further, the call in test [9] was inactive.

On to `CC(C)=CC1C(C(=O)OCc2cccc(Oc3ccccc3)c2)C1(C)C` (stereo not drawn), for which the Potency entry in test [1], in test [2], in test [3], in test [4], in test [5] and in [6] was “inactive” each time. The Potency entry in [7] and in [8] was “inactive” throughout. The call in [9] was inactive.

For `O=NN(c1ccccc1)c1ccccc1`, the Potency result in test [1], in test [2], in test [3], in [4], in [5] and in test [6] was “inactive” in each case. Further, the Potency result in [7] and in [10] was “inactive” in each case. Moreover, the compound was classed as inactive in test [9].

With `C[N+](C)(C)CC(=O)O`, the Potency entry in test [1], in test [2], in test [3], in test [4], in test [5] and in test [6] was “inactive” in each case. Moreover, the Potency result in test [7] and in [10] was “inactive” in each case. For the same compound, in test [9], the result was inactive.

As for `S=c1[nH]c2ccccc2[nH]1`, the Potency entry in test [1], in test [2], in test [3], in test [4], in test [5] and in test [6] was “inactive” in each case. Besides, the Potency entry in test [7] and in test [10] was “inactive” each time. Besides, in test [9], the call was inactive.

As to `CCOC(=O)c1ccccc1N`, the Potency result in [1], in test [2], in test [3], in test [4], in test [5] and in test [6] was “inactive” in each case. The Potency result in test [7] and in [8] was “inactive” throughout. Also, the result in test [9] was inactive.

Turning to `CSc1nc(NC(C)C)nc(NC(C)C)n1`, the Potency entry in test [1], in test [2], in test [3], in test [4], in [5] and in test [6] was “inactive” throughout. The Potency entry in [7] and in test [10] was “inactive” each time. The call in test [9] was inactive.

As to `CNC(=O)Oc1cccc2c1OC(C)(C)C2`, the Potency result in [1], in test [2], in [3], in test [4], in [5] and in test [6] was “inactive” throughout. The Potency entry in test [10] was “inactive”. In addition, in test [9], the compound was called inactive.

For the compound `CCC[CH2][Sn]([Cl])([CH2]CCC)[CH2]CCC`, the Potency in [1] is 437 nM (active) and 1.23 µM (active); in [2], 618 nM (active) and 3.47 µM (active); in test [3], 1.1 µM (active) and 1.95 µM (active); in test [5] it was 1.74 µM (active) and 3.09 µM (active); in test [6], 1.54 µM (active) and 1.72 µM (active); in test [7] it was 194 nM (active) and 686 nM (active).

Turning to `CCCCCCCCCC(CC)c1ccc(S(=O)(=O)O)cc1` (stereo not drawn), the Potency in [3] is 48.9 µM (active) and 21.3 µM (active); in [5], “inactive and 21.3 µM (active) and 21.9 µM (active)”. Further, the Potency entry in test [6] is “inactive”.

Regarding `CCOP(=S)(OCC)SCSC(C)(C)C`, the Potency entry in test [1], in test [2], in test [3], in test [4], in test [5] and in [6] was “inactive” throughout. The Potency entry in test [10] was “inactive”. Moreover, the result in test [9] was inactive.
